Shown are actives, neighbours in structure and some others; about 3.1% of the full set was active somewhere.
PriA SSB inh – K. pneumoniae PriA-SSBct interaction inhibition; inhibition, % at 33 µM; 430,000 compounds, 0.6% hits; AlphaScreen SSBct-PriA binding, biotinylated peptide; in the data active means inhibition mostly above about 37%, no sharp cut-off; inactive means mostly below about 20%;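 further: plate controls were negative control peptide for no effect and reference peptide for full effect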
Anthrax LF prot – blocks Bacillus anthracis lethal factor protease. multiplex microsphere protease cleavage assay, LF. 360,000 compounds, 0.12% hits. AID 588501. P15917. inhibition, % at 10 µM; further: plate controls were buffer without enzyme for full effect and enzyme alone for no effect
BoNT-F LC inh – BoNT F light chain protease inhibition | 360,000 compounds, 0.22% hits | AID 588497 | inhibition, % at 10 µM | Multiplex microsphere protease cleavage assay, flow cytometry; in the data active means inhibition above about 35%, passing the limit was not always enough; inconclusive means no clear call, values can overlap the other calls; further: plate controls were buffer without enzyme for full effect and enzyme alone for no effect
Bead autofluor – compound fluorescence in toxin protease inhibitor counterscreen; AID 624483; fluorescence intensity (test concentration not listed); 360,000 compounds, 3.1% hits; compound autofluorescence counterscreen, microsphere flow cytometry; stronger effect = higher value; in the data active means fluorescence intensity above about 16000; inconclusive means no clear call, values can overlap the other calls
BoNT-A LC inh2 – BoNT A light chain protease inhibition. inhibition, % at 10 µM. multiplex microsphere protease substrate cleavage, flow cytometry. 360,000 compounds, 0.17% hits. AID 588499; further: plate controls were buffer without enzyme for full effect and enzyme alone for no effect
The depositor's hits bear a star; u = inconclusive; x = not tested or not shown; ! = not confirmed by another sample. Unless noted, no stated cut-off is given here; in the data, active means inhibition above about 30%; inconclusive means no clear call, values can overlap the other calls; inactive means below that.

SMILES	PriA SSB inh	Anthrax LF prot	BoNT-F LC inh	Bead autofluor	BoNT-A LC inh2
CCOCCCNC(=O)c1cc2sc(Cl)cc2n1CC	-1	-10	-15	18115*	u
Cc1nn(-c2cc(N3CCCCC3)ccc2[N+](=O)[O-])c(=O)c2ccccc12	-18	2	0	21077*	u
O=C(NC1CCCCC1)N1C[C@H]2C[C@H](C1)c1cccc(=O)n1C2	-7	x	x	x	x
O=C(NCCN1CCOCC1)c1cc(-c2ccc(Cl)cc2)on1	-7	-3	-5	17467*	u
Nc1c(-c2ccccn2)nsc1C(=O)N1CCN(c2ccccc2Cl)CC1	7	x	x	x	x
CCCCn1c(O)c(C(C)=NC(Cc2c[nH]c3ccccc23)C(=O)OC)c(=O)[nH]c1=O (stereo not given)	-8	0	-3	20728*	-3
O=C(OC1CSc2nc3ccccc3n2C1)c1ccco1 (stereo not given)	3	-5	0	21891*	1
Cc1ccccc1-c1nc(CN2CCCC(C(=O)NCc3cccnc3)C2)c(C)o1 (stereo not given)	-6	-2	-8	24766*	u
O=C(Cc1ccccc1)Nc1ccc(N2CCN(Cc3ccccc3F)CC2)cc1	-5	-12	6	17943*	u
S=c1[nH]nc(-c2ccccn2)n1N=Cc1ccccc1	74*	x	x	x	x
CC(C)(C)C(=O)COC(=O)c1cccc(NC(=O)c2ccco2)c1	-1	-3	1	23138*	1
O=C(CC1CCCC1)N1CCN(S(=O)(=O)c2ccc(F)cc2)CC1	1	2	0	3402	0
CCOc1cc(C(=O)Nc2cccc3ncccc23)cc(OCC)c1OCC	-24	-1	-2	20303*	1
COc1ccc(CC(C(=O)Nc2cc(C)ccc2C)/C(N)=N/O)cc1 (stereo not given)	x	-2	-1	16939*	-1
O=C1CN(C(=O)COC(=O)c2oc3ccccc3c2COc2ccccc2)c2ccccc2N1	-5	-2	-4	22869*	-1
CCOC(=O)C(=NNc1ccc([N+](=O)[O-])cc1[N+](=O)[O-])C(=O)OCC	90*	x	x	x	x
c1ccc(Cn2nnc3c(N4CCC5(CC4)OCCO5)ncnc32)cc1	-12	-4	1	3246	0
O=C(NCc1ccc(Cl)cc1)NCC1CCN(c2ncccn2)CC1	-21	x	x	x	x
COCC(=O)Nc1ccc(S(=O)(=O)NCCc2ccccc2)cc1	-8	-1	-2	16357*	0
Cc1ccc(C(=O)N2CCN(c3ccc(N4CCOCC4)nn3)CC2)cc1	5	-3	8	4117	4
Cn1c(=O)oc2cc(S(=O)(=O)N3CCCCC3)ccc21	-11	-5	8	4345	0
O=C(c1ccccc1Br)N1CCN(CCN2C(=O)c3cccc4cccc(c34)C2=O)CC1	-13	x	x	x	x
O=S(=O)(c1ccc2oc3ccccc3c2c1)N1CCOCC1	-4	-1	-4	16805*	0
CN(Cc1ccco1)Cc1ccc(O)c2ncccc12	-5	4	-12	3125	-1
CCOC(=O)C1=NN(N=O)C2(CC(=O)N(c3cc(C)cc(C)c3)C2=O)C1 (stereo not given)	-14	-2	-9	24546*	-4
SMILES	PriA SSB inh	Anthrax LF prot	BoNT-F LC inh	Bead autofluor	BoNT-A LC inh2
COC(=O)c1ccc(NC(=O)CS(=O)(=O)c2ccc(Cl)s2)cc1	-3	x	x	x	x
O=C(CSc1nc2ccccc2c(=O)n1CCC(=O)N1CCCCC1)NCc1ccccc1	2	-2	-1	23326*	u
O=C(NCc1cccs1)c1ccc(Cl)s1	-12	-1	-4	24555*	-2
CN1CCN(S(=O)(=O)c2ccc(NC(=O)c3ccccc3Cl)cc2)CC1	-8	x	x	x	x
O=C(Cn1nc(C(F)(F)F)c2c1CCC2)Nc1ccccc1C(F)(F)F	-8	2	-11	5177	0
O=C(CCC(NC(=O)OCc1ccccc1)C(=O)OCC(=O)N1CCCCC1)OCC(=O)N1CCCCC1 (stereo not given)	-8	-8	6	21055*	3
CCSC1=NCCN1C(=O)c1ccc(C(F)(F)F)cc1	8	x	x	x	x
CCNC(=S)NNC(=O)c1cc(-c2ccccc2C)nc2ccccc12	14	-5	-9	10802	0
CC(C)(C)CNC(=O)c1cccc2c1C(=O)c1ccc(N3CCCC3)cc1S2(=O)=O	-5	5	0	4481	4
CCc1c(C)nc2ncnn2c1Nc1ccc(C(C)=O)cc1	-7	1	1	3244	0
O=C(Cc1c(F)cccc1Cl)NCCc1ccoc1	-9	x	x	x	x
COc1ccc(NC(=O)c2ccccc2Oc2ccccc2)c(OC)c1	-21	-5	-3	2964	1
COc1ccccc1NC(=O)c1ccccc1C(=O)O	-19	-2	-1	4182	-1
CN1CCN(c2ccc(S(=O)(=O)C(F)(F)F)cc2[N+](=O)[O-])CC1	7	-4	-2	2101	0
Cc1nc(N2CCN(c3ccccc3)CC2)nc2c1C(=O)CC(c1ccccc1)C2 (stereo not given)	3	-12	6	17903*	6
CC(C)N(Cc1ccccc1)C(=S)NC(=O)C1(C)CC1(Cl)Cl (stereo not given)	-7	-1	-8	4295	-2
COc1ccc2c(c1)C=C(C(=O)NCc1ccc(Cl)cc1)CO2	-4	-1	4	20111*	4
COc1cc2[nH]c(=O)n(CCCCCC(=O)NCCCN3CCCC3=O)c(=O)c2cc1OC	-12	-3	1	16148*	1
CCc1ccccc1NC(=O)c1cccc(N2C(=O)C3C4CCC(C4)C3C2=O)c1 (stereo not given)	-14	-4	-2	23495*	u
C=CCOc1ccccc1C=c1sc2nc(-c3oc4ccccc4c3C)nn2c1=O	-11	x	x	x	x
COc1cc(CN2CCC(c3cccs3)CC2)cc(OC)c1	-12	x	x	x	x
COC(=O)N1CC(c2ccccc2)CC1=O (stereo not given)	-23	0	3	19692*	1
CCn1ncc(C2=NOC(C(=O)Nc3cccc(O)c3)C2)c1C (stereo not given)	-6	0	-3	4419	-1
Cc1oc(C(=O)O)cc1COc1ccc2c3c(c(=O)oc2c1)CCC3	-1	-4	-4	20992*	u
O=c1ncn(-c2ccccc2F)c2ncccc12	-25	1	4	21215*	4
SMILES	PriA SSB inh	Anthrax LF prot	BoNT-F LC inh	Bead autofluor	BoNT-A LC inh2
N#C/C(=C/c1ccc(F)cc1)c1nc(CCN2C(=O)c3ccccc3C2=O)cs1	-9	-3	-7	16963*	-2
O=[N+]([O-])c1ccccc1/C=N/Nc1nccnc1Cl	x	-2	0	22518*	-1
CSc1ccccc1NC(=O)c1onc(C)c1Cl	-13	4	0	6161	-1
COc1ccc(/C=N\n2cnc3c([nH]c4ccc(F)cc43)c2=O)cc1	-15	x	x	x	x
O=C(Nc1nc(-c2ccccn2)cs1)C(c1ccccc1)c1ccccc1	37	x	x	x	x
CCC(C)c1ccccc1NC(=O)COC(=O)c1ccc(C)c(NC(=O)c2ccco2)c1 (stereo not given)	-3	0	0	21016*	0
COCCNS(=O)(=O)c1ccc(-c2ccc(C)cc2)cc1	-17	-8	-18	11333	-1
O=c1c2ccccc2ncn1CCCOc1ccccc1[N+](=O)[O-]	-4	-11	8	20774*	5
Cc1cccc(C(=O)Nc2ccc(C(=O)NN=Cc3ccc4c(c3)OCO4)cc2)c1	-4	x	x	x	x
CCOC(=O)Cc1csc(NC(=O)c2csc(C)c2)n1	-3	1	-1	20408*	-1
C#CCn1c(S(=O)(=O)Cc2ccc(C)cc2)nc(-c2ccccc2)c1-c1ccccc1	-1	-2	14	17325*	11
COc1cc2nc(SCC(=O)NCc3ccco3)n(Cc3ccc(Cl)cc3)c(=O)c2cc1OC	-17	-2	-2	23649*	u
